Reference: PubChem BioAssay
The source made the active and inactive calls.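 Rule for the calls, unless noted: active = NADPH fluorescence slope more negative than the mean of all samples by about 3 SD, 99.7% confidence; inactive = the rest.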

How the values were obtained:
[1] = inhibitors of TNFa-induced NFkB p65 translocation, primary screen, imaging, HUVEC, MLSMR starter and 10KST1 sets (AID 438;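 active = inhibition above 20% together with a positive visual image hit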;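 note: compound added about 3h40 before a 20 min TNFalpha stimulation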;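 for inhibition: signal is the nuclear over cytoplasmic p65 intensity ratio per well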); conditions: HUVEC TNFa-induced p65 nuclear translocation; cell count: measured here: nuclei count (cytotoxicity indicator), at 2.08 µM; inhibition: at 2 µM, stronger effect = higher value, 0% TNFa-plus-vehicle, 100% no-TNFa wells
[2] = inhibitors of mutant huntingtin aggregation, primary screen, imaging, exon1htt(103Q)mCFP cells, high-content imaging (AID 483;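 active = visual image review flags a hit and inhibition of aggregation exceeds 20%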;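 note: compound exposure lasted 3 days before fixation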;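 for nuclei count: percent of the per-plate median nuclei count of sample wells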); conditions: exon1htt(103Q)mCFP cell line, aggregate imaging, at 2 µM; inhibition of aggregation: stronger effect = higher value; nuclei count: measured here: cell count, toxicity
[3] = inhibitors of E-selectin induction by TNFa, primary screen, imaging, HUVEC, immunofluorescence, MLSMR starter and 10KST1 sets (AID 487;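 active = visually confirmed hit in the image check and inhibition above 20%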;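 for inhibition: signal is fraction of cell area covered by stained E-selectin grains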;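 for nuclei count: 100% = median nuclei count of all wells on the same plate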); conditions: HUVEC TNFalpha-induced E-selectin immunofluorescence imaging, at 2 µM; inhibition: stronger effect = higher value; nuclei count: measured here: cell number, toxicity
[4] = molecular target: Voltage-gated potassium channel subunit beta-2 (Rattus norvegicus) (UniProt P62483); assay: KvBeta enzyme negative modulators, primary screen, biochemical, NADPH fluorescence (AID 622;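 active = fluorescence slope higher than the sample average by over 3 SD, cut at about -0.22 in these data, passing the limit was not always enough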;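 note: slope of raw intensity against log time taken from 70 to 1610 s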); conditions: recombinant KvBeta, 4-cyanobenzaldehyde reduction, at 10 µM, stronger effect = higher value
Sequence of Voltage-gated potassium channel subunit beta-2 (Rattus norvegicus) (P62483 whole entry, looked up): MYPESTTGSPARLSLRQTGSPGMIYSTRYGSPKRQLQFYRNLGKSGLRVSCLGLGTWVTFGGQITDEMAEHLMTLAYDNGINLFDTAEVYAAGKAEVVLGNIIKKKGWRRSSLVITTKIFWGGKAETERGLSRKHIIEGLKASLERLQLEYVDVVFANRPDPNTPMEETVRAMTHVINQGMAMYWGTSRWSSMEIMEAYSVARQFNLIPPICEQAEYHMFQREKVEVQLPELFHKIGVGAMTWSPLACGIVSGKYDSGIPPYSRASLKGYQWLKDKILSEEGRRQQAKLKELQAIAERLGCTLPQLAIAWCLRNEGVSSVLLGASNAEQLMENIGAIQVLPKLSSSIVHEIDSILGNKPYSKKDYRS

[5] = molecular target: Voltage-gated potassium channel subunit beta-2 (Rattus norvegicus) (UniProt P62483); assay: KvBeta positive modulators, primary screen, biochemical, NADPH fluorescence (AID 623); conditions: Recombinant KvBeta, NADPH fluorescence decrease slope, 10 min; at 10 µM; stronger effect = lower value;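 note: fluorescence intensity change per second fitted from 20 to 320 s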
[6] = molecular target: Alpha-2C adrenergic receptor (Homo sapiens) (UniProt P18825); assay: modulators of alpha2C/GIRK thallium flux, primary screen, cell-based, HEK293 alpha2C/GIRK1/2 (AID 624;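 active = fluorescence slope after compound addition differing from the mean of all screened samples at 99.7% confidence, in either direction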;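 note: slope of fluorescence ratio to pre-addition baseline per second over 15 to 24 s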); conditions: thallium flux BTC fluorescence, at 10 µM, actives lie on both sides
Sequence of Alpha-2C adrenergic receptor (Homo sapiens) (P18825 whole entry, looked up): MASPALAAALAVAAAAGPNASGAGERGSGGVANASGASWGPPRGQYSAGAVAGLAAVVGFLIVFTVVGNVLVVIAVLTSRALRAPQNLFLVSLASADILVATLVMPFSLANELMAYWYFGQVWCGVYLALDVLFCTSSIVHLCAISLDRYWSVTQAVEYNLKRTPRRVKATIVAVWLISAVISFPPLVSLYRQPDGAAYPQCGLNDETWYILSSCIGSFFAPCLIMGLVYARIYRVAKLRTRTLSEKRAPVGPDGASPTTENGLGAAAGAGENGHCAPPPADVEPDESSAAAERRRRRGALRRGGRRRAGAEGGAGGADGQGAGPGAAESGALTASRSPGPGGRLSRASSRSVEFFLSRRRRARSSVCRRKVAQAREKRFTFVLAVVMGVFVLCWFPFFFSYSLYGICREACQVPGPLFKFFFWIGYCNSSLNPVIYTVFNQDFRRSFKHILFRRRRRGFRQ

[7] = inhibitors of Sendai virus-induced IRF3 signaling, primary screen, TLR/RLR signaling modifier project, cell-based, Sendai virus stimulus, luciferase, 10K MLSCN set (AID 602276;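 active = inhibition at or above 50% at 10 µM; inactive = inhibition below 50%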;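 note: firefly luciferase from ISG56 promoter only with Renilla not read in this screen; 0% = Sendai virus plus DMSO and 100% = medium plus DMSO without virus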); conditions: HEK293 RL24 IRF3 luciferase reporter, at 10 µM, stronger effect = higher value
[8] = inhibitors of poly I:C-induced TLR3 signaling, primary screen, cell-based, poly I:C stimulus, luciferase, 10K MLSCN set (AID 602277;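 active = inhibition of the reporter signal at or above 50%; inactive = inhibition below 50%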); conditions: HEK293-TLR3 RL24 IRF3 luciferase reporter, at 10 µM, stronger effect = higher value

Structure (SMILES) | cell count [1] | inhibition [1] | inhibition of aggregation [2] | nuclei count [2] | inhibition [3] | nuclei count [3] | fluorescence slope [4] | NADPH fluorescence slope [5] | slope [6] | inhibition [7] | inhibition [8]
CC(=O)O[C@H]1CSC[C@H]1NC(=O)c1ccccc1 | 467 | 10.9% (inactive) | 9.1% (inactive) | 96.2% | 21.9% (inactive) | 111% | -0.509 (inactive) | -1.7e-05 (inactive) | 0.00411 (inactive) | 16.6% (inactive) | 16.9% (inactive)
CCn1c(SCC(=O)C(C)(C)C)nnc1-c1cnccn1 | 581 | 6.5% (inactive) | 9.1% (inactive) | 98.5% | -27.3% (inactive) | 100% | -0.51 (inactive) | -6.4e-06 (inactive) | 0.00526 (inactive) | 2.48% (inactive) | 1.65% (inactive)
CCN(c1ccc2c(c1)OCO2)S(=O)(=O)c1cc(Br)cc2c1N(C(=O)C1CC1)CC2 | 341 | -14.4% (inactive) | 1.3% (inactive) | 99.8% | -9% (inactive) | 147% | -0.525 (inactive) | -0.000116 (inactive) | 0.00411 (inactive) | 11.9% (inactive) | 21.6% (inactive)
COC(=O)c1ccc(-c2ccco2)n1Cc1nc(-c2ccc(OC)c(OC)c2)oc1C | 470 | -0.5% (inactive) | 19% (inactive) | 113% | -28% (inactive) | 93.4% | -0.308 (inactive) | -4.8e-05 (inactive) | 0.00465 (inactive) | 12.2% (inactive) | -0.464% (inactive)
Cc1cc(C)n(-c2nc(C)nc3sc4c(c23)CCC(C)C4)n1 (configuration not stated) | 564 | -8.4% (inactive) | -2% (inactive) | 93.8% | -88% (inactive) | 121% | -0.465 (inactive) | 5.5e-06 (inactive) | 0.00248 (inactive) | -1.01% (inactive) | 32.1% (inactive)
Cc1cccc2cc(CN(CC3CCCO3)C(=O)c3cnccn3)c(=O)[nH]c12 (configuration not stated) | 257 | 18.6% (inactive) | 5.3% (inactive) | 45.1% | -41% (inactive) | 113% | -0.401 (inactive) | -9.9e-06 (inactive) | 0.00355 (inactive) | 8.77% (inactive) | 32.1% (inactive)
CC1=CCC(C(C)(C)NC(=O)c2ccccc2)C/C1=N\O (configuration not stated) | 313 | 2% (inactive) | -4.5% (inactive) | 89.1% | -6.2% (inactive) | 120% | -0.624 (inactive) | -1.5e-05 (inactive) | 0.00574 (inactive) | 17.1% (inactive) | 20.6% (inactive)
